In PubChem BioAssay AID1159580 (chemical genetic matrix, 2015):
In all, about 5,500 compounds went through this assay and about 2,000 (36%) were called active. Another 18% or so got no clear call; they are omitted. No stated cut-off is given here; in the data, active means normalized growth mostly below about 0.91 (no sharp cut-off); inconclusive means no clear call, values can overlap the other calls; inactive means mostly above about 0.92. Some of the results follow.

Experiment: chemical genetic growth profiling, strain panel (AID 1159580);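 further: tested at 20 µM; growth read once vehicle control cultures reached saturation at 30 °C; 1 = growth at the plate median or of vehicle wells; lower values mean less growth of the strain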
Settings: S. cerevisiae deletion strains, growth OD

Measured: normalized growth

COc1ccc(-c2cc(=O)c3c(OC)c(OC)c(OC)c(OC)c3o2)cc1OC
inactive: locus YAL021C, strain ccr4, hits give low values 1 | locus YAL026C, strain drs2, hits give low values 1 | locus YAL030W, strain snc1, hits give low values 0.999 | locus YBL061C, strain skt5, hits give low values 1 | locus YBR009C, strain hhf1, hits give low values 1.02 | locus YBR023C, strain chs3, hits give low values 1.01 | locus YBR171W, strain sec66, hits give low values 1 | locus YBR231C, strain swc5, hits give low values 0.997 | locus YBR279W, strain paf1, hits give low values 0.998 | locus YCL011C, strain gbp2, hits give low values 0.988 | locus YCL016C, strain dcc1, hits give low values 0.993 | locus YCL069W, strain vba3, hits give low values 1.02 | locus YCR088W, strain abp1, hits give low values 0.996 | locus YDL005C, strain med2, hits give low values 1 | locus YDL040C, strain nat1, hits give low values 0.999 | locus YDR001C, strain nth1, hits give low values 0.991 | locus YDR069C, strain doa4, hits give low values 1.01 | locus YDR137W, strain rgp1, hits give low values 1.03 | locus YDR159W, strain sac3, hits give low values 0.96 | locus YDR195W, strain ref2 0.952 | locus YDR297W, strain sur2, hits give low values 0.986 | locus YDR334W, strain swr1, hits give low values 1.01 | locus YDR335W, strain msn5, hits give low values 1.02 | locus YDR392W, strain spt3, hits give low values 1.01 | locus YEL003W, strain gim4, hits give low values 1.01 | locus YEL037C, strain rad23, hits give low values 0.997 | locus YEL061C, strain CIN8 (second series), hits give low values 0.999 | locus YER015W, strain faa2, hits give low values 0.992 | locus YER016W, strain bim1, hits give low values 0.993 | locus YER111C, strain swi4, hits give low values 1 | locus YER155C, strain BEM2 (second series), hits give low values 0.996 | locus YFR010W, strain ubp6, hits give low values 1.02 | locus YGL167C, strain pmr1, hits give low values 1.01 | locus YGL173C, strain kem1, hits give low values 1.01 | locus YGL227W, strain vid30, hits give low values 0.985 | locus YGL240W, strain doc1, hits give low values 0.994 | locus YGL253W, strain hxk2, hits give low values 0.994 | locus YHR013C, strain ard1, hits give low values 0.973 | locus YHR027C, strain rpn1, hits give low values 1 | locus YHR030C, strain SLT2, hits give low values 1.01 | locus YHR079C, strain IRE1, hits give low values 1.01 | locus YHR142W, strain chs7, hits give low values 1.01 | locus YJL092W, strain hpr5, hits give low values 0.996 | locus YJL095W, strain BCK1 (second series), hits give low values 0.992 | locus YJL095W, strain BCK1, hits give low values 0.963 | locus YJL115W, strain asf1, hits give low values 0.988 | locus YJL129C, strain trk1, hits give low values 1.01 | locus YJL154C, strain vps35, hits give low values 0.983 | locus YJL164C, strain tpk1, hits give low values 1 | locus YJL166W, strain qcr8, hits give low values 0.998 | locus YJR066W, strain TOR1, hits give low values 0.976 | locus YKL160W, strain elf1, hits give low values 0.997 | locus YKR026C, strain gcn3, hits give low values 0.997 | locus YKR091W, strain srl3, hits give low values 0.996 | locus YLL001W, strain dnm1, hits give low values 0.996 | locus YLL026W, hits give low values 0.991 | locus YLL041C, strain sdh2, hits give low values 0.991 | locus YLR027C, strain aat2, hits give low values 1 | locus YLR113W, strain HOG1, hits give low values 0.941 | locus YLR221C, strain rsa3, hits give low values 0.996 | locus YLR258W, strain gsy2, hits give low values 1.01 | locus YLR262C, strain YPT6 (second series), hits give low values 1.04 | locus YLR320W, strain mms22, hits give low values 1 | locus YLR342W, strain FKS1, hits give low values 0.998 | locus YLR357W, strain rsc2, hits give low values 0.957 | locus YLR370C, strain arc18, hits give low values 0.988 | locus YLR384C, strain iki3, hits give low values 0.981 | locus YML120C, strain ndi1, hits give low values 1.01 | locus YMR058W, strain fet3, hits give low values 0.995 | locus YMR125W, strain sto1, hits give low values 1 | locus YMR129W, hits give low values 0.994 | locus YMR205C, strain PFK2, hits give low values 1.02 | locus YMR231W, strain pep5, hits give low values 1 | locus YNL071W, strain lat1, hits give low values 0.998 | locus YNL183C, strain NPR1, hits give low values 0.926 | locus YNL209W, strain ssb2, hits give low values 1 | locus YNL248C, strain rpa49, hits give low values 0.995 | locus YNL322C, strain KRE1 (second series), hits give low values 0.994 | locus YNR049C, strain mso1, hits give low values 1.01 | locus YOR001W, strain rrp6, hits give low values 0.982 | locus YOR070C, strain gyp1, hits give low values 0.988 | locus YOR080W, strain dia2, hits give low values 0.989 | locus YOR083W, strain WHI5, hits give low values 1 | locus YOR106W, strain vam3, hits give low values 1.01 | locus YOR231W, strain MKK1, hits give low values 1.02 | locus YOR265W, strain rbl2, hits give low values 1.02 | locus YOR270C, strain vph1, hits give low values 1.07 | locus YOR290C, strain snf2, hits give low values 0.988 | locus YPL051W, strain arl3, hits give low values 0.974 | locus YPL078C, strain atp4, hits give low values 0.985 | locus YPL106C, strain sse1, hits give low values 0.962 | locus YPL240C, strain hsp82, hits give low values 1 | locus YPL256C, strain CLN2, hits give low values 0.991
